Assay outcomes deposited in PubChem by National Center for Advancing Translational Sciences (NCATS).
Only some compounds are listed: those with a hit (about 8.7% of all), similar ones and a draw of the others.
12-LOX inh: blocks human arachidonate 12S-lipoxygenase | purified 12hLO, xylenol orange hydroperoxide absorbance | AID 1671190 | actives 1.1% (n = 580,000) | P18054 | Potency, µM (series often up to 108 µM), for the others: top-dose activity change, negative = inhibition, hits mostly inhibitors; further: on the % scale 0 is the no-effect control and ±100 the full control effect
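Hydroperoxide product was detected by ferrous iron/xylenol orange as the 573 to 405 nm absorbance ratio. Arachidonic acid at 40 uM (final) was turned over for 30 min at room temperature by 150 nM human 12hLO, pH 7.0 Hepes buffer, after 15 min compound preincubation.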
G9a block: inhibitors of human histone lysine methyltransferase G9a; Q96KQ7; G9a H3K9 monomethylation, AlphaScreen, 2 h; Potency, µM (doses to about 102 µM), for the others: at the top dose activity, negative = inhibition, actives largely listed as inhibitors; actives 8.8% (n = 350,000); AID 504332; further: on the % scale 0 is the no-effect control and ±100 the full control effect; nearly all actives have a fitted effect of over 75% in size
Target sequence (Q96KQ7 913-1193 limits assumed): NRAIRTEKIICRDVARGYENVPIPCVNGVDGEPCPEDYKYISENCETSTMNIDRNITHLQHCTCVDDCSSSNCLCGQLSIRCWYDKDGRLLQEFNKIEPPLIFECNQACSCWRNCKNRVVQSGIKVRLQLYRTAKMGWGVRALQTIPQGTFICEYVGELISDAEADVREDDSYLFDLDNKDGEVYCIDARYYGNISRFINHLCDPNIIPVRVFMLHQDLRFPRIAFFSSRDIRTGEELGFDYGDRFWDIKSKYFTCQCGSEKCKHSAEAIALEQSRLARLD
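Quantitative HTS format: methyltransferase activity on a biotin-tagged H3K9 peptide is measured by AlphaScreen, using a rabbit anti-monomethyl-H3K9 antibody with streptavidin donor and anti-IgG acceptor beads. Final levels are 20 nM enzyme, 500 nM peptide, 20 uM SAM; 2 h RT.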
HP1b binding inh: HP1-beta chromodomain-methylated histone interaction inhibition | AlphaScreen HP1-beta / biotin-H3K9me3 peptide binding | Potency, µM (titrated, usually from 114 µM), for inactives: at the top dose activity change, negative = inhibition, usual class: inhibitors | actives 0.56% (n = 390,000) | AID 540317; further: nearly all actives have a fitted effect of over 70% in size
Target sequence (P83916 whole entry, looked up): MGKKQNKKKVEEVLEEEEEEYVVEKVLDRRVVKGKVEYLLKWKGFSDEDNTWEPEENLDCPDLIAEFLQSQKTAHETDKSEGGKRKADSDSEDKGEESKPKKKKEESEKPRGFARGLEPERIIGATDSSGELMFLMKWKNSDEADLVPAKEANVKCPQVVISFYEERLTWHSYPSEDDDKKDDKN
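Compound inhibition of the preformed complex between 50 nM HP1-beta and 50 nM biotinylated H3K9me3 peptide was read by AlphaScreen. Buffer was PBS pH 7.4 with 0.01% Tween-20. Incubations ran 30 min at room temperature, with 10 ug/mL donor/acceptor beads.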
Sfp PPTase inh: inhibitors of Bacillus subtilis Sfp phosphopantetheinyl transferase. Q9F4F7. actives 3.5% (n = 310,000). Biochemical Sfp PPTase activity, qHTS. Potency, µM, for inactives: largest response in the series, negative = inhibition, most hits filed as inhibitors. AID 1490;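 further: the enzyme is Sfp with the accession as filed and its product quenches rhodamine fluorescence; 0% = enzyme reaction without inhibitor and -100% = no enzyme wells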
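Sfp 15 nM + cpd, 15 min RT; start w/ rhodamine-CoA 5 uM, BHQ-2-YbbR 12.5 uM (final); 50 mM Hepes pH 7.6, 10 mM MgCl2, 0.01% NP-40, 0.01% BSA; read 525/598 nm at 0 and 30 min.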
JMJD2A Tudor inh: JMJD2A Tudor domain (human) inhibition; AID 504339; actives 4.4% (n = 390,000); Potency, µM (highest dose often 114 µM), inactives show at the top dose activity change, negative = inhibition, most hits filed as inhibitors; AlphaScreen JMJD2A-Tudor / H3K4me3 peptide binding; O75164; further: on the % scale 0 is the no-effect control and ±100 the full control effect; nearly all actives have a fitted effect of over 50% in size
BAZ2B block: BAZ2B (human) inhibition; Potency, µM (titrated, usually from 114 µM), inactives show top-dose activity change, negative = inhibition, most hits filed as inhibitors; Q9UIF8; actives 4.4% (n = 360,000); AlphaScreen BAZ2B-H3K14Ac peptide displacement; further: on the % scale 0 is the no-effect control and ±100 the full control effect; nearly all actives have a fitted effect of over 60% in size
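In this displacement format the biotinylated H3(5-23) peptide acetylated at Lys14 serves as ligand at 50 nM, with BAZ2B at 50 nM in PBS pH 7.4 containing 0.01% Tween-20. Donor and acceptor beads are 10 ug/mL final.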
* hit, by the source's call; ? = inconclusive; . = not tested or not shown; ! = not active in a repeat; [ ] = remark or other dose. The call rests on the fitted dose curve; in most records, active means well fitted curve in the direction sought with a large enough effect; inconclusive means small, poorly fitted or top-dose-only effect, or another doubt; inactive means no such curve, though single readings can be large; an effect the other way counts as inactive or inconclusive. Potency means the concentration at half of the fitted maximal effect.

SMILES	12-LOX inh	G9a block	HP1b binding inh	Sfp PPTase inh	JMJD2A Tudor inh	BAZ2B block
CCN(CC)CCCNC(=O)C(C)Sc1nc(-c2ccccc2)cc(C(F)(F)F)n1 (centres undefined)	-7%	.	60%	12%	-1%	-17%
CS(=O)(=O)c1ccc(OCC2(CNC(=O)c3cccc(F)c3)C[C@@H](O)[C@@H](O)C2)cc1 (some centres undefined)	78%	.	.	.	.	.
CC1CCC2C(=O)N(c3ccc(NC4CCN(Cc5ccccc5)CC4)c([N+](=O)[O-])c3)C(=O)C2C1 (centres undefined)	-11%	40µM*	?	7%	32µM*	35µM*
CC1=NN(c2ccc(Br)cc2)C(=O)/C1=C/c1cccs1	182%	7.1µM*	-53%	-4%	?	4.5µM*
CC(C)N1C[C@H](O)C[C@H]1c1nnc2n1CCN(C(=O)c1cccn1C)C2	47%	.	.	.	.	.
Cc1[nH]c(=O)[nH]c(=O)c1/C=N/NC(=O)[C@@H](N)CC(C)C	3%	?	39%	-26%	?	50µM*
COc1ccc(-n2ncc3c(NCC(C)C)ncnc32)cc1	6.3µM*	-13%[59 µM]	29%	8%	-3%	-2%
COc1cc2c(cc1OC)CN(C(=O)CCc1c[nH]c3ccccc13)[C@H](C(=O)O)C2	0%	71µM*	34%	11%	-3%	-18%
CC(C)(C)c1ccc(C(=O)NC(=O)COC(=O)c2ccccc2)cc1	4%	.	.	.	.	.
COc1cc(/C=C2\CC(C(C)(C)C)C/C(=C\c3cc(OC)c(OC)c(OC)c3)C2=O)cc(OC)c1OC (centres undefined)	0%	-31%[2.33 µM]	?	-20%	?	?
Cc1ccc(S(=O)(=O)Oc2ccc(/C=N/N=C3/NC(=O)C(CC(=O)O)S3)cc2)cc1 (centres undefined)	1%	11%	-10%	21%	-23%	?
COC(=O)c1ccc(NC(=S)NC2c3ccccc3CC2O)cc1 (centres undefined)	?	50µM*	-7%	8%	-4%	1%
S=C(c1cn(CCOc2cccc3ccccc23)c2ccccc12)N1CCCC1	?	?	2%	18%	?	-9%
CCOc1ccccc1C(=O)Nc1ccc2nc3c(c(Nc4ccc(OC)c(OC)c4)c2c1)CCCC3	?	-29%[59 µM]	-22%	.	?	-35%
O=C(COC(=O)c1ccccc1Nc1cccc(C(F)(F)F)c1)NCc1ccco1	-16%	28µM*	?	-5%	56µM*	45µM*
Clc1ccc2c(c1)C(C1=NCCN1)c1ccccc1CS2 (centres undefined)	-10%	6%[59 µM]	32%	28%	-7%	3%
Cc1cnc2c(S(=O)(=O)N3CCN(CC(C)C)CC3)cccc2c1	0%	.	.	.	.	.
CCCOc1ccc(C(=O)NC2CCCCNC2=O)cc1OCC (centres undefined)	17%	.	.	.	.	.
Cc1ccc(-c2cc(N3CCC(CNC(=O)c4cc(C5CC5)[nH]n4)CC3)n[nH]2)cc1	71%	.	.	.	.	.
CCN1/C(=C/c2ccc3ccccc3[n+]2CC)C=Cc2ccccc21	?	11µM*	18µM*	50µM*	35µM*	?
C#CC(CC)(CC)NC(=O)c1cc(Cl)c(OC)c(OC)c1	6%	.	.	.	.	.
CC1CCCN(CCOc2cccc(Oc3ccccc3)c2)C1 (centres undefined)	?	8.9µM*	?	-13%	22µM*	56µM*
COc1ccc(N2CCN(c3nc4c(c(=O)[nH]c(=O)n4C)n3Cc3cccc(C)c3)CC2)cc1	-7%	10µM*	?	-8%	?	-34%
CN1CCN(C2=Cc3cc(Cl)ccc3Sc3cc(F)ccc32)CC1	?	13µM*	-46%	1%	56µM*	22µM*
Cc1ccc(CNc2nc(-c3ccco3)nn2S(=O)(=O)c2ccc3ccccc3c2)cc1	?	-31%[59 µM]	5%	.	-16%	?
CC(=O)c1cc(CN2CCC3(CC2)C(C(=O)O)CC(=O)N3C)n(C)c1 (centres undefined)	8%	.	.	.	.	.
Cc1ccc(C(=O)OCC(=O)c2cc(C)n(Cc3ccccc3)c2C)o1	8%	.	.	.	.	.
CC(=O)Nc1ccc(/C=N/Nc2nc3ccccc3s2)cc1	18%	-3%	41%	-8%	-5%	-1%
Cc1ccc(C(=O)N2CCC3(CC2)NC(=O)N(c2ccccc2)N3)cc1	1.3µM*	.	.	.	.	.
